Reference: PubChem BioAssay (Tox21)
Calls of active or inactive are those of the source. Calls come from the whole dose curve; as a rule, active = well fitted curve in the direction sought with a large enough effect in the repeat runs; inconclusive = weak or mixed curves; inactive = flat fitted curve, though single readings scatter.

test: qHTS assay to test for compound auto fluorescence at 590 nm (red) in HepG2 cells (AID 720674); conditions: HepG2 autofluorescence, red 540/590 nm, 1 h; series mostly up to 91.3 µM
Description: U.S. Tox21 Program National Center for Advancing Translational Sciences [NCATS] NIH Chemical Genomics Center [NCGC] U.S. Environmental Protection Agency [EPA] National Institutes of Environmental Health Sciences [NIEHS] National Toxicology Program [NTP] U.S. Food and Drug Administration [FDA] Tox21 Assay Overview: Compound auto fluorescence often interferes with screening of the compound library against various biological targets and signaling pathways. Some of these compounds may have fluorophoric properties. Such properties may interfere with the assay outputs resulting in false positives and/or negatives. To decrease such complications and ensure the compound activities are relevant in terms of biological response, the Tox21 10K compound library was screened for auto fluorescence. From the fluorophores used as reporter signals in our screening assays, the auto fluorescence equivalencies of compounds against three fluorophores have been evaluated: Triamterene, Fluorescein and Rose Bengal sodium for blue, green and red fluorescence, respectively. The fluorescence intensities were measured using Excitation/Emission wavelengths at 405/460nm, 485/535nm and 540/590nm for blue, green and red labels, respectively. This assay includes the red fluorescence data.
Tox21 Assay Protocol Summary: 2,000 HepG2 cells in 5 uL of culture medium (MEM containing 10% FBS) per well were dispensed into black wall/clear bottom 1536-well plates using a Multidrop Combi Dispenser (ThermoFisher Scientific, Waltham, MA). The assay plates were incubated overnight at 37 C to allow cell attachment to the well bottom, followed by the transfer of 23 nL compound or DMSO vehicle by a pintool work station (Kalypsys , San Diego, CA). After the assay plates were incubated for 1 hr at 37 C and 5% CO2, fluorescence intensities in the assay plates were measured by an Envision (PerkinElmer, Shelton, CT) plate reader using three labels for measuring blue, green and red fluorescence at […] 460, 535 and 590 nm respectively.

SMILES | outcome
CCNc1nc(NC(C)(C)C)nc(SC)n1 | inactive
CCCN(CCC)c1c([N+](=O)[O-])cc(C(F)(F)F)cc1[N+](=O)[O-] | inactive
c1ccc(-c2ccccc2)cc1 | inactive
CC1C=[C-]C=C1.[C-]#[O+].[C-]#[O+].[C-]#[O+].[Mn] | inactive
CCNc1nc(NC(C)C)nc(SC)n1 | inactive
O=C1CCCN1 | inactive
O=c1n(Cl)c(=O)n(Cl)c(=O)n1Cl | inactive
CC(C)OC(=O)Nc1cccc(Cl)c1 | inactive
CN(C)[C@@H]1C(=O)C(C(N)=O)=C(O)[C@@]2(O)C(=O)C3=C(O)c4c(O)cccc4[C@@](C)(O)[C@H]3C[C@@H]12 | inactive
[O-][Cl+2]([O-])O | inactive
[N-]=[N+]=[N-] | inactive
O=C(O)c1ccccn1 | inactive
CC(Oc1ccc(Cl)cc1Cl)C(=O)O (stereo not given) | inactive
CCCC1COC(Cn2cncn2)(c2ccc(Cl)cc2Cl)O1 (stereo not given) | inactive
CC(C)(C)C(O)(CCc1ccc(Cl)cc1)Cn1cncn1 (stereo not given) | inactive
O=NN1CCCC1 | inactive
O=[N+]([O-])c1ccccc1 | inactive
CCCCCCCCCCCC#N | inactive
CCC(C)(CC)c1cc(NC(=O)c2c(OC)cccc2OC)on1 | inactive
COC(=O)NC(=S)Nc1ccccc1NC(=S)NC(=O)OC | inactive

SMILES | outcome
ClCCBr | inactive
O=S(=O)(c1ccc(Cl)cc1)c1cc(Cl)c(Cl)cc1Cl | inactive
CC1OC(C)OC(C)O1 (stereo not given) | inactive
CN(C)N=O | inactive
COP(N)(=O)SC (stereo not given) | inactive
CC(NC(C)(C)C)C(=O)c1cccc(Cl)c1 (stereo not given) | inactive
CC(=O)C=C(C)C | inactive
CCOP(=S)(OCC)Oc1cnc2ccccc2n1 | inactive
CN(N=O)c1ccccc1 | inactive
Clc1ccc(Cl)cc1 | inactive
CCCN(CCC)N=O | inactive
CCOP(OCC)OCC | inactive
COc1ccc2c3c1O[C@H]1[C@@H](O)C=C[C@H]4[C@@H](C2)N(C)CC[C@@]341 | inactive
CC(C)C#N | inactive
CCC12COCN1COC2 | inactive
CCN(CC)c1ccccc1 | inactive
Nc1ccc(Br)cc1 | inactive
NCCc1ccc(O)cc1 | inactive
Nc1c(Cl)c(Cl)nc(C(=O)O)c1Cl | inactive
CNC(=O)Oc1ccccc1OC(C)C | inactive
